Measurements published in PubChem BioAssay AID1794845 (National Center for Advancing Translational Sciences (NCATS), 2023).
The campaign covered roughly 6,900 compounds. Fewer than 10 were called active. Calls follow the shape of the dose curve; as a rule, active = well fitted curve in the direction sought with a large enough effect; inconclusive = small, poorly fitted or top-dose-only effect, or another doubt; inactive = no such curve, though single readings can be large or run the other way. A selection follows.

Biological target: Metallo-beta-lactamase type 2 (Klebsiella pneumoniae) (UniProt C7C422)
Assay: qHTS to identify inhibitors of the New Delhi Metallo-beta-lactamase (NDM): primary screen against the NCATS Gemini Collection
Settings: NDM-1 enzyme, meropenem hydrolysis, absorbance 300 nm; series mostly up to 38.4 µM
Excerpt: Assay Submitter (PI): James Inglese Ph.D., Patricia Dranchak Ph.D., Mahesh Aitha Ph.D. Assay Development and Screening Technology Laboratory (ADST) National Center for Advancing Translational Sciences (NCATS), Rockville, MD National Institute of Health (NIH), Bethesda, Maryland The metallo-beta-lactamases (MBL) are a main antibiotic resistance mechanism evolved by bacteria. There is an urgent clinical need for MBL inhibitors to mitigate this growing threat. To support a machine-based learning study, qHTS has been used to experimentally test inhibitors identified by prediction tools.
PROTOCOL TABLE (as described by Inglese et al., 2007) SEQUENCE No. (e.g., 1, 2, 3, etc.); […] (e.g., enzyme, Incubation, Reagent, etc.); VALUE; DESCRIPTION 1; NDM-1; 4 uL of 3 nM enzyme [2 nM final] in 50 mM HEPES (pH 7.0), 1 uM […], 0.01% Tween20; Use BioRaptr to dispense into Aurora black, clear bottom low base 1536-well plates 2; Compounds; 23 nL; Use Pin Tool (Wako) to transfer DMSO control and library compounds in DMSO 3; Incubate; >30 min 4; Reagent; 2 uL of 150 uM meropenem [50 uM final] 5; Incubate; 30 min. 6; Detector; Absorbance at 300 nm (bandwidth = 5 nm, 25 flashes/well) on Tecan Infinity NOTES (numbers refer to sequence above) 1; Column 1 of each plate received assay buffer without enzyme and columns 2-48 received enzyme for a final assay concentration of 2 nM. 2; Control plate contained DMSO in columns 1, 2, 3, and 4. 3; Compound interaction with enzyme. 4; Meropenem substrate was prepared in the same assay buffer as step 1 for a final assay concentration of 50 uM and added to all wells across the assay plates. 5; Substrate interaction with enzyme, plateau phase of kinetics. 6; Default reader settings were applied for absorbance read at 300 nm, bandwidth = 5 nm, 25 flashes/well. References: Inglese J, Shamu CE, Guy RK. 2007. Reporting data from high-throughput screening of small-molecule libraries. Nat Chem Biol. doi:10.1038/nchembio0807-438 Yasgar A, Shinn P, Jadhav A, Auld D, Michael S, Zheng W, Austin CP, Inglese J, Simeonov A. 2008. Compound Management for Quantitative High-Throughput Screening. J Lab Autom 13:79 - 89. doi:10.1016/j.jala.2007.12.004

Chain of Metallo-beta-lactamase type 2 (Klebsiella pneumoniae) (C7C422 whole entry, looked up): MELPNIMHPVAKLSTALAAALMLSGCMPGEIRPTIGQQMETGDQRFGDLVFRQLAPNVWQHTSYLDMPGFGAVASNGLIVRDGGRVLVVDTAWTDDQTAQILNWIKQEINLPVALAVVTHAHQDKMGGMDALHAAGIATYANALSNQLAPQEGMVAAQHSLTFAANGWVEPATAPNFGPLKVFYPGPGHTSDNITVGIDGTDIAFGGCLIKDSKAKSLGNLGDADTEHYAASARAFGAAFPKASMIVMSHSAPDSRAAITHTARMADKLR

outcome, inactive:
CN1C(=O)[C@H]2CN(Cc3cn[nH]c3-c3cccs3)C[C@H]2C1=O
CCOCCn1c(=O)[nH]c2cc(C(=O)NCCn3cnnc3)ccc21
Cn1cnnc1-c1nn(C)c2c1CNCC2
COc1ccc(-c2nc(N3CCOCC3)cc3c2CN(Cc2ccccc2)C3=O)cn1
O=C(c1ccc(Cl)cc1)N1CCN(Cc2ccccc2-c2cccnc2)CC1
CCOCCn1nc(C)cc1C(=O)N[C@H]1[C@H]2CCO[C@H]2[C@@H]1N(C)C
CCn1c(CO)nnc1C1CC(NC(=O)c2[nH]c3ccc(OC)cc3c2C)C1 (configuration not stated)
O=C(NCCCc1ccccc1F)[C@@]12CNC[C@@H]1CN(Cc1ccccc1)C2
CCCNc1ccc2nncn2n1
COc1cc(OC)cc(-c2onc(C)c2C(=O)NCc2ccccc2C)c1
CS(=O)(=O)NC[C@H]1Cn2ccnc2CO1
Cc1noc(C)c1[S+](=O)([O-])N1CCc2nc(-c3ccccc3)nc(-c3ccc(Cl)cc3)c2C1
Cc1ccc2nc(C(NC(=O)C3CCN(CC(N)=O)CC3)C(C)C)[nH]c2c1 (configuration not stated)
COc1cc2c(cc1NS(C)(=O)=O)C(c1cccc3c1OCO3)CC(=O)N2 (configuration not stated)
Cn1cc(-c2ccc3c(n2)CN(Cc2ccc(F)cc2)C(=O)CO3)cn1
Cc1nn(-c2ccccc2)c(C)c1Cc1nc(C(C)C)no1
Cn1cncc1C(=O)N1CCC2(CC1)CNC(C(=O)O)C2 (configuration not stated)
COc1cccc(N2CCN(C(=O)c3noc(-c4ccc(C)cc4)n3)CC2)c1
CCc1c(C)nn(CCNC(=O)c2cc(S(N)(=O)=O)ccc2F)c1C
COc1cc(F)ccc1-c1nc(-c2c(C)noc2C)cc2cc(C)oc12
COCCCN(CCC(=O)NCc1ccc2c(c1)OCO2)C(=O)c1cc(C)oc1C
Cc1cnc(CCNS(=O)(=O)c2cccc(F)c2)n1C(C)C
Cc1cccnc1NCCNC(=O)c1ccc(S(N)(=O)=O)cc1
CCCN1CCC2(CCN([S+](=O)([O-])c3cccs3)CC2)Oc2ccccc21
Cc1ccc(C(=O)N2CCCC2C(=O)N2CCCC2c2nc3ccncc3[nH]2)cc1 (configuration not stated)
O=C(c1ccoc1)N1CCN(c2cc(C3CC3)ncn2)CC(O)C1 (configuration not stated)
Cc1n[nH]c(C)c1CNC(=O)C1CCN(c2cn[nH]c(=O)c2)C1 (configuration not stated)
COCCC1(NC(=O)C2CC2)CCN(C(=O)c2ccccn2)CC1
O=C1CC2(CCN(C(=O)c3ccccn3)C2)Nc2ccccc2N1 (configuration not stated)
O=C1Cc2c(-c3ccccc3OCc3ccccc3)n[nH]c2CN1Cc1ccccn1
CCCc1ccc2oc(C(=O)N(C)CCC3CCCCO3)c(C)c2c1 (configuration not stated)
O=C1NCCCc2[nH]c(-c3cnn(-c4ccc(F)cc4)c3)nc21
CCc1nc2c(c(-c3ccc(Cl)cc3)n1)CN(Cc1ccccn1)CC2
CCN1CCC(CC(=O)N2CCC(C3CCN(C(=O)NC)CC3)C2)CC1 (configuration not stated)
CN(C)S(=O)(=O)N1CCc2nn(C)c(=O)n2CC1
CC(=O)c1ccc(NC(=O)N[C@H]2CCN3C(=O)[C@@H](Cc4ccccc4)NC(=O)[C@H]23)cc1
CCn1ccc(C(=O)N2CC(c3nc(CCOCC4CC4)no3)C2)n1
NC(=O)[C@@H](Cc1ccccc1)NC(=O)[C@@H]1C[C@@H](NS(=O)(=O)c2cccs2)CCN1C(=O)CSCC(=O)O
COc1cccc(CCC(=O)N2CCC(OCC3CC3)C2)c1 (configuration not stated)
CN1C(=O)CC[C@]2(C(=O)NCc3ccco3)CCCC[C@@H]12
Cc1cn2nnc(C(=O)N3CCC(C(=O)Nc4cccc(F)c4)CC3)c2c(=O)[nH]1
COc1ccc(CN(C)C2CCCN(CCc3ccccc3)C2)c(OC)c1OC (configuration not stated)
CC(=O)N1CCC(OCCOc2ccccc2)CC1
CCOc1c(CN(C)C(=O)Cn2cccc(OC)c2=O)cccc1OC
Oc1ccccc1CN1CC(CNc2cccnc2)C2(C1)CN(c1ccccc1)C2 (configuration not stated)
O=C(CC1CCCC1)N1C[C@@H](CO)[C@@H]2Oc3ccc(Cl)cc3[C@@H]21
COC1CCOC2(CCN(C(=O)Cc3ccccc3)CC2)C1 (configuration not stated)
CCc1ccc(S(=O)(=O)N2c3ccccc3CC2c2nnc(C3CCOCC3)o2)cc1 (configuration not stated)
CC(C)(C)OC(=O)N1CC(NCc2cccc(F)c2F)C1
C1=C(c2nc(-c3ccncc3)cc3c2ccn3Cc2cccnc2)CCOC1
COC(=O)N1CCCCC1C(=O)N1CCC2(CC1)c1nc[nH]c1CCN2C (configuration not stated)
O=C(N1CCCCCC1CN1CCOCC1)C1(c2ccccc2)CC1 (configuration not stated)
CCC1CN(C(=O)c2ccc(NCc3cnn(CC)c3)nc2)CCN1C(C)C (configuration not stated)
N#CC1CCN(C(=O)C2CCN(C(=O)c3ccc(-c4cncnc4)cc3)CC2)CC1
CC(C)C(=O)N1CCC(NCCOc2ccccc2Cl)CC1
CC(C)N(Cc1nccn1C)C(=O)CC(c1ccccc1)c1ccccc1F (configuration not stated)
CCc1ccccc1NC(=O)N1C[C@@H](F)C[C@H]1C(=O)N1CCc2ccccc2C1
COCCOCc1nc(C2CCCN2C(=O)Nc2ccc(F)cc2F)no1 (configuration not stated)
COc1ccc(NC(=O)[C@@H]2C[C@H](c3ccc(F)cc3)N(Cc3ccccc3Cl)C2)cn1
CN(C)C(=O)N1CCC2(CC1)CC(c1cccc(C(F)(F)F)c1)=NO2
COC1CCOC2(CCN(C(=O)CCc3nc4ccccc4s3)CC2)C1 (configuration not stated)
Cc1cc(C)n(C2CCN(c3nccc(-c4ccccn4)n3)C2)n1 (configuration not stated)
CN(C)Cc1nnc(C2CC(NC(=O)Cc3c[nH]c(=O)n(C)c3=O)C2)n1C (configuration not stated)
O=C(C1CCCN1C(=O)Cc1ccc(F)cc1)N1CCC(N2CCOCC2=O)CC1 (configuration not stated)
O=C1CCC(C(=O)N2CCSCC2)CN1CCc1cccc(F)c1 (configuration not stated)
CCN(Cc1ccncc1)C(=O)c1coc(COc2cccc(C(F)(F)F)c2)n1
CCOC(=O)[C@H]1C[C@]2(CCCCNC2=O)N(C(=O)c2cccc(OC)c2)[C@H]1c1ccco1
